# Experimental data reported in the supplement of paper PMC12636033.
# ± gives the standard deviation of the averaged measurements. The full ranking holds about 33,000 sequences; the median of “E-score (rank enrichment, -0.5 to 0.5)” is about -0.0075, and the highest 2% start at about 0.23. The entries come from a sample that favours the highest values as a whole.
# Tested on: WT Max(13-93) synthetic (M65Nle)
# Experiment: PBM 8-mer E-score (E-score (rank enrichment, -0.5 to 0.5)); higher = stronger preferential binding
# Protocol: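 Protein binding microarray (universal PBM chip covering all 10-mers in fixed probe flanks) with chemically synthesized human Max(13-93) bHLH-LZ analogs (not full-length Max) bearing noncanonical residues (hArg, Tha, Aib, Nle at 65) and aromatic Cys staples. Read-out per 8-mer (and its reverse complement): E-score (rank-based enrichment, -0.5 to 0.5) and Z-score of median probe intensity.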
row,Sequence,PBM 8-mer E-score
1,AATAGGCA,0.118 ± 0.0074
2,AAGTGCCT,-0.106 ± 0.055
3,AAGTATAC,0.246 ± 0.014
4,GAGAAAAC,-0.0792 ± 0.0078
5,AATTTAGC,0.121 ± 0.065
6,ATAAAATC,0.109 ± 0.055
7,GAATGGGA,0.0933 ± 0.016
8,GCATTACA,0.133 ± 0.049
9,AGGCCCTC,0.00332 ± 0.043
10,GCAGGATA,-0.184 ± 0.065
11,AGGTGATG,-0.035 ± 0.048
12,AAGCTGGC,-0.176 ± 0.06
13,CTTAATGC,0.162 ± 0.095
14,CCGCATGC,0.2 ± 0.02
15,CAACCACG,0.301 ± 0.041
16,ACAGTGTG,0.116 ± 0.011
17,ATAACGTA,0.203 ± 0.091
18,CCTATACG,0.0369 ± 0.014
19,AGAAACTC,-0.0484 ± 0.078
20,AATACATT,0.132 ± 0.098
21,GATACAGC,0.0628 ± 0.015
22,AATTTATC,0.15 ± 0.049
23,ATGGTAAC,0.159 ± 0.045
24,CAACATGC,0.119 ± 0.023
25,AGGAGGAC,-0.0293 ± 0.04

row,Sequence,PBM 8-mer E-score
1,ACGCCAGC,-0.269 ± 0.085
2,ATGATGCC,-0.00394 ± 0.018
3,ATGCTTAA,0.189 ± 0.046
4,CTGTCATA,0.113 ± 0.023
5,CTGCAGAA,-0.039 ± 0.059
6,GATGTTTA,0.0913 ± 0.016
7,AAAAACAC,0.251 ± 0.05
8,TACGTAAA,0.233 ± 0.068
9,GATAACTA,0.235 ± 0.061
10,GTAACAAA,0.126 ± 0.0055
11,AAGATATA,0.253 ± 0.046
12,CATGCTTA,0.246 ± 0.045
13,AAGTGGAT,-0.0604 ± 0.074
14,CGCGGCAA,-0.139 ± 0.079
15,ACGCACGC,0.205 ± 0.014
16,CACACGTC,0.0446 ± 0.022
17,GCTAAACC,-0.212 ± 0.15
18,ATATGTGG,0.292 ± 0.015
19,ACGTCGGA,-0.0798 ± 0.0092
20,ACTGTGCA,-0.0882 ± 0.057
21,AGATGACT,-0.172 ± 0.045
22,ATACGATC,-0.0258 ± 0.1
23,GGACTGCC,-0.0905 ± 0.19
24,AAGCATGG,0.219 ± 0.031
25,AAGATACA,0.258 ± 0.015

row,Sequence,PBM 8-mer E-score
1,AACCACGA,0.198 ± 0.016
2,AAAAACCA,0.238 ± 0.057
3,TGTGTCAA,0.254 ± 0.011
4,ACACACGG,-0.09 ± 0.023
5,TGTGGTAA,0.0282 ± 0.15
6,AATTAGTC,-0.027 ± 0.071
7,GTATTTTA,0.0179 ± 0.13
8,GATGAATA,0.272 ± 0.022
9,AGGTGGTC,-0.0706 ± 0.0051
10,CTTCTCCC,0.0392 ± 0.039
11,AACGTACG,0.157 ± 0.067
12,GTATTAAA,0.188 ± 0.077
13,AAGCATGA,0.152 ± 0.064
14,ATCATTAA,0.238 ± 0.023
15,CTTGGGAC,-0.183 ± 0.081
16,TCCTTTCA,0.177 ± 0.086
17,GACATGTC,0.163 ± 0.042
18,AACTATTG,0.139 ± 0.033
19,ACGTGATA,0.373 ± 0.04
20,AATCTACG,-0.0669 ± 0.058
21,ATAGCGGC,-0.135 ± 0.21
22,CTATGTGC,0.0889 ± 0.047
23,GAGGATGC,-0.0499 ± 0.029
24,ATAAAAAA,0.19 ± 0.044
25,ATGTAATG,0.16 ± 0.079

row,Sequence,PBM 8-mer E-score
1,ATTAATTA,0.235 ± 0.13
2,AGTTGCTC,-0.143 ± 0.047
3,GACGTGTA,-0.0197 ± 0.094
4,CAAGATAC,0.146 ± 0.047
5,AAAACACA,0.128 ± 0.02
6,AACAGACT,0.125 ± 0.061
7,AATAAAAT,0.144 ± 0.068
8,GAACCCCC,-0.387 ± 0.031
9,TACGAGTA,0.173 ± 0.023
10,GGCTGGAA,-0.0381 ± 0.036
11,ATTAATGC,0.0772 ± 0.086
12,AAGTGATG,0.0833 ± 0.02
13,TAAAACCA,0.148 ± 0.056
14,ACGTTAGG,0.107 ± 0.099
15,GATGACAC,0.0335 ± 0.0041
16,GACGCGGC,-0.164 ± 0.043
17,GACTAAAA,-0.0397 ± 0.075
18,CTGGTGAA,-0.0735 ± 0.0064
19,ACGCACAT,0.267 ± 0.02
20,TCGGGCCA,-0.185 ± 0.0072
21,AATGTGTA,0.167 ± 0.021
22,GCTCGCCA,-0.0485 ± 0.054
23,CCCCCAGG,-0.289 ± 0.17
24,TCAGATCA,-0.0835 ± 0.073
25,AAAACACG,0.193 ± 0.049

row,Sequence,PBM 8-mer E-score
1,AACAGGTC,-0.0763 ± 0.049
2,AGCTTCTC,0.118 ± 0.0033
3,TAATGTGA,0.233 ± 0.075
4,CTGCTGTA,-0.271 ± 0.066
5,AGCACAGC,-0.163 ± 0.16
6,AGTAGCGC,-0.0656 ± 0.04
7,ACATGGCG,0.183 ± 0.026
8,ACGTGGGC,0.33 ± 0.012
9,GATTCCCA,-0.0229 ± 0.034
10,CCGTACCA,-0.129 ± 0.033
11,AATGATCC,-0.122 ± 0.097
12,TATGTTGA,0.233 ± 0.0055
13,AGGTAAGA,-0.0352 ± 0.073
14,CTTAAGTA,0.0679 ± 0.077
15,GTATGAAA,0.222 ± 0.033
16,CCATACAG,-0.026 ± 0.18
17,ATGCATCA,0.254 ± 0.0073
18,AATAGAGT,0.0159 ± 0.021
19,AAAGCATG,0.303 ± 0.017
20,ATAATCAA,0.15 ± 0.011
21,CATACATG,0.245 ± 0.026
22,CAGCATGA,0.128 ± 0.022
23,ATTGATTA,0.0358 ± 0.11
24,CCAACTTC,0.0001 ± 0.0037
25,CGAGATGA,-0.159 ± 0.091

row,Sequence,PBM 8-mer E-score
1,CTACACTC,-0.0808 ± 0.031
2,TAAGACAA,0.26 ± 0.04
3,CATGGTCA,0.291 ± 0.031
4,AGAAGTAG,0.0117 ± 0.017
5,AGATAATA,0.131 ± 0.045
6,CAATAATA,0.275 ± 0.019
7,CCTCGATA,-0.157 ± 0.014
8,CTGACCAA,-0.00243 ± 0.0086
9,AAGGCATG,0.207 ± 0.081
10,AATGTATA,0.211 ± 0.048
11,AGTGGAAA,0.164 ± 0.094
12,ATTTTATA,0.229 ± 0.058
13,ATATCATA,0.184 ± 0.031
14,ATATTATG,0.242 ± 0.0093
15,AGCTCTCA,-0.0708 ± 0.13
16,CCACATGC,0.327 ± 0.06
17,CACATTCA,0.111 ± 0.11
18,ACCCACGA,-0.0551 ± 0.047
19,AATAACTA,0.125 ± 0.0044
20,CCGACCGC,-0.0589 ± 0.088
21,AGCACGTA,-0.0146 ± 0.12
22,ATAATTCG,0.147 ± 0.059
23,TCAAAGGA,0.0761 ± 0.07
24,ATCATGAT,0.312 ± 0.0072
25,CGTATCTA,-0.0295 ± 0.068

row,Sequence,PBM 8-mer E-score
1,ATAGCGAG,-0.0262 ± 0.05
2,CTGCCCCC,-0.128 ± 0.089
3,GATTCCAC,-0.0239 ± 0.16
4,GAGATGCC,0.078 ± 0.063
5,CCATATCA,0.0654 ± 0.064
6,CTAAACCC,0.00702 ± 0.049
7,GTATTAGA,0.223 ± 0.014
8,CACGTGAA,0.388 ± 0.053
9,ACGTGCCA,0.294 ± 0.025
10,ACGGGCTG,-0.16 ± 0.005
11,ACATGAAT,0.245 ± 0.071
12,ACGAGGCC,-0.0195 ± 0.14
13,GGCGGATA,-0.183 ± 0.13
14,AAAATTCG,0.181 ± 0.015
15,AAACACGT,0.329 ± 0.093
16,CAATCACG,0.274 ± 0.05
17,CAAGCATC,0.00917 ± 0.063
18,TACGTGGA,0.109 ± 0.08
19,TAAACATA,0.299 ± 0.0097
20,AACTATAA,0.269 ± 0.028
21,GACGTGAA,-0.138 ± 0.057
22,ACTGTCCT,-0.0581 ± 0.038
